Assay [1] is described as follows: Cell Viability - H-4-II-E (AID 543; active means well fitted curve in the direction sought with a large enough effect; an effect the other way counts as inactive or inconclusive;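 further: cells exposed to compound for 40 hours; on the % scale 0 is the no-effect control and ±100 the full control effect; nearly all actives have a fitted effect of over 35% in size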). As to conditions: H-4-II-E rat hepatoma viability; series mostly up to 92.2 µM. The procedure, abridged:
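Here, cytotoxicity is measured in the rat hepatoma line H-4-II-E as loss of intracellular ATP after 40 hr compound treatment, detected by luciferase luminescence.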

A short description of assay [2]: MultiTox-Fluor Cytotoxicity Assay - LYMP1-001 - Live Cells (AID 947; active means well fitted curve in the direction sought with a large enough effect; an effect the other way counts as inactive or inconclusive;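 further: 0% = DMSO only and full inhibition = tetraoctylammonium bromide control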). As to conditions: LYMP1-001 lymphoblastoid cells, live-cell protease fluorescence viability; series mostly up to 92.2 µM.
For assay [3], the target named is Estrogen receptor (Homo sapiens) (UniProt P03372). Nature of the assay: qHTS assay for small molecule antagonists of estrogen receptor alpha signaling (AID 588513; active means well fitted curve in the direction sought with a large enough effect in the signal ratio, with a control signal flat, not every such curve was filed as active; the % refers to the signal ratio; further: on the % scale 0 is the no-effect control and ±100 the full control effect). The conditions noted are these: ER-alpha-UAS-bla HEK293, beta-lactamase ratio, antagonist mode; series mostly up to 76.9 µM. The procedure, abridged: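 Beta-lactamase reporter, antagonist mode, HEK 293 GripTite cells; 0.5nM E2 stimulus, 18 h, 37 C; CCF4 dye 2 h RT; fluorescence. IC50 and efficacy from Hill fits, normalized to E2 and DMSO.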
Estrogen receptor (Homo sapiens), sequence (P03372 whole entry, looked up): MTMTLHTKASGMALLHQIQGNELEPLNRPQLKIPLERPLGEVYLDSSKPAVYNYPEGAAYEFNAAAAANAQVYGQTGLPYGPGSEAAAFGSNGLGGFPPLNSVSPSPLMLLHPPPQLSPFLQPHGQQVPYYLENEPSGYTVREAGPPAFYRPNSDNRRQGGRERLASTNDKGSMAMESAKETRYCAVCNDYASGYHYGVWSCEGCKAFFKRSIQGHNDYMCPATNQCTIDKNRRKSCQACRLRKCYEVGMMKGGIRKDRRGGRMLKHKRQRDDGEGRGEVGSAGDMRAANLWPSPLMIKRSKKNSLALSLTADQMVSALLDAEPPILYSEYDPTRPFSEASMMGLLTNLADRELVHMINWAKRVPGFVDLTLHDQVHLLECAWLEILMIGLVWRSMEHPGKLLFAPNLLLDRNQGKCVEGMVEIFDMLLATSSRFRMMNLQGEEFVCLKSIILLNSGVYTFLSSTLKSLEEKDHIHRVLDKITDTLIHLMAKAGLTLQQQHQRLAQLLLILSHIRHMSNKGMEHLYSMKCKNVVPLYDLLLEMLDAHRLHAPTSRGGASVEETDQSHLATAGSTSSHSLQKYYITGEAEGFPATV
On the technique in general: qHTS replaces the single test concentration by a dilution series.

For assay [4] the target is unchanged. Description: qHTS assay for small molecule agonists of estrogen receptor alpha signaling (AID 588514).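 Further: 0% = vehicle only and 100% = reference agonist; nearly all actives have a fitted effect of over 70% in size.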 The conditions noted are these: ER-alpha-UAS-bla HEK293, beta-lactamase ratio, 18 h; series mostly up to 76.8 µM. The procedure, abridged:
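Reporter-gene assay. […] controls beta-lactamase in HEK 293 GripTite cells; after 18 hrs with compound, CCF4 substrate is added for 2 hrs and fluorescence is read.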

Assay [5] has as its target Glucocorticoid receptor (Homo sapiens) (UniProt P04150). Description: qHTS assay for small molecule agonists of glucocorticoid receptor signaling (AID 588532; active means well fitted curve in the direction sought with a large enough effect in the signal ratio, with a control signal flat; the % refers to the signal ratio;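 further: 100% = dexamethasone at 0.1 µM and 0% = DMSO only wells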). The conditions noted are these: HeLa MMTV-bla, beta-lactamase ratio, agonist, 18 h; stronger effect = higher value; percent of dexamethasone control, DMSO zero. The procedure, abridged:
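Cells were plated and rested 3-5 h at 37 C, compounds were added in titration and incubated 18 h, then CCF4 substrate was loaded for 2 h at RT before reading blue/green fluorescence. EC50 came from Hill-equation fitting.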

Assay [6] shares this target. Description: qHTS assay for small molecule antagonists of glucocorticoid receptor signaling (AID 588533; active means well fitted inhibition curve with a large enough effect in the signal ratio, with a control signal flat, not every such curve was filed as active; the % refers to the signal ratio; further: on the % scale 0 is the no-effect control and ±100 the full control effect). As to conditions: HeLa MMTV-bla, GRE beta-lactamase ratio, antagonist mode, 18 h; series mostly up to 76.8 µM. The procedure, abridged:
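Antagonist-mode qHTS: compound titrations added to GRE-bla HeLa cells, then dexamethasone 2 nM final; 18 h, 37 C. CCF4 FRET fluorescence normalized to dexamethasone and DMSO; IC50 from Hill fit.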

Assay [7] addresses Peroxisome proliferator-activated receptor delta (Homo sapiens) (UniProt Q03181). Nature of the assay: qHTS assay for small molecule agonists of peroxisome proliferator-activated receptor delta signaling (AID 588534).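 Further: 0% = DMSO basal wells and 100% = positive control agonist at 10 µM.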 As to conditions: HEK293T PPARdelta-UAS-bla, beta-lactamase ratio, 18 h; series mostly up to 76.7 µM. The procedure, abridged:
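Reporter cells were plated and held 5 hrs at 37 C before compounds were added. After 18 hrs at 37 C, CCF4 dye was loaded for 2 hrs at RT and fluorescence measured.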

A short description of assay [8]: qHTS assay for small molecule antagonists of peroxisome proliferator-activated receptor delta signaling (AID 588535; active means well fitted inhibition curve with a large enough effect in the signal ratio, with a control signal flat, not every such curve was filed as active; the % refers to the signal ratio;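 on max response: cells co-treated with a PPAR-delta agonist as stimulator during compound exposure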). As to conditions: HEK293T PPARd-UAS-bla, beta-lactamase FRET ratio, 18 h; 460 nm channel. Summed up: (§1)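 Cells were seeded at 4000 per well in assay medium containing 2% charcoal/dextran FBS and held 5 hrs at 37 C. Compounds were then added for 18 hrs. CCF4 substrate was applied for 2 hrs at room temperature before fluorescence reading.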

In assay [9] the target is Peroxisome proliferator-activated receptor delta (Homo sapiens) (UniProt Q03181). Described as above. The conditions noted are these: HEK293T PPARd-UAS-bla, beta-lactamase FRET ratio, 18 h; series mostly up to 76.7 µM. The procedure, abridged:
as §1

For assay [10], the target named is Peroxisome proliferator-activated receptor gamma (Homo sapiens) (UniProt P37231). Nature of the assay: qHTS assay for small molecule antagonists of peroxisome proliferator-activated receptor gamma signaling (AID 588537; active means well fitted inhibition curve with a large enough effect in the signal ratio, with a control signal flat, not every such curve was filed as active; the % refers to the signal ratio;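 further: reporter cells co-stimulated with 50 nM rosiglitazone agonist during compound treatment; % of control where 0% means no effect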). As to conditions: HEK293 PPARg-UAS-bla, beta-lactamase ratio, antagonist mode; series mostly up to 76.8 µM. Summed up: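 Step one: plate 3000 HEK293 UAS-bla cells per well in medium with 1% stripped serum and hold 6-6.5 h at 37 C. Step two: add compound and 50 nM agonist for 16 h. Step three: CCF4 loading, fluorescence read.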
Peroxisome proliferator-activated receptor gamma (Homo sapiens), sequence (P37231 whole entry, looked up): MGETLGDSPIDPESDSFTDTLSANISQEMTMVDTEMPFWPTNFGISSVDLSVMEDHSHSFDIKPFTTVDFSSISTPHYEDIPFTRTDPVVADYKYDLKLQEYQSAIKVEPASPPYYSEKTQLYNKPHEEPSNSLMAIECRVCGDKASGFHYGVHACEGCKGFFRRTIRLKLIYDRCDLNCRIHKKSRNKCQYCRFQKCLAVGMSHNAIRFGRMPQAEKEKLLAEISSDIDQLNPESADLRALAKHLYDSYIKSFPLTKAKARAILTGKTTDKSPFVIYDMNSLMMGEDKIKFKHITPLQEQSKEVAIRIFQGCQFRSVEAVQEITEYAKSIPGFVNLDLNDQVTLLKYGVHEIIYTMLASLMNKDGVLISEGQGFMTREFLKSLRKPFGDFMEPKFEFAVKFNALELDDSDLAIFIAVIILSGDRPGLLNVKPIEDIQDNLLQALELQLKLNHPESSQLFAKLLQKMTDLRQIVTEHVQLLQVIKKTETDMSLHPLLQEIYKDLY

Assay [11] in a line: qHTS assay for small molecule agonists of the antioxidant response element (ARE) signaling pathway (AID 651741; active means well fitted activation curve with a large enough effect in the signal ratio; the % refers to the signal ratio; further: % of control where 0% means no effect). The conditions noted are these: HepG2 ARE-bla reporter, beta-lactamase FRET ratio, 16 h; series mostly up to 96 µM. The procedure, abridged:
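HepG2 ARE-bla cells plated at 2,000 cells/well and incubated 5 h at 37 C/5% CO2 received 23 nL compound in DMSO. After 16 h at 37 C, LiveBLAzer B/G FRET substrate was applied for 2 h at room temperature and fluorescence read.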

Assay [12] is described as follows: qHTS assay for small molecule activators of the nuclear factor-kappa B (NF-kB) signaling pathway (AID 651749; active means well fitted activation curve with a large enough effect in the signal ratio; the % refers to the signal ratio; further: % of control where 0% means no effect). As to conditions: NF-kB-bla ME-180 cells, beta-lactamase FRET ratio, 16 h; stronger effect = higher value. Summed up: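 Incubation lasted 16 hr at 37C in 5% CO2 after 23 nL compound addition to ME-180 NF-kB-bla cells. Activation appears as beta-lactamase-mediated FRET loss.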

A short description of assay [13]: qHTS assay for small molecule disruptors of the mitochondrial membrane potential - 5 hr assay (AID 651755). Further: on the % scale 0 is the no-effect control and ±100 the full control effect; nearly all actives have a fitted effect of over 40% in size. As to conditions: JC-1-type ratio dye; series mostly up to 92.2 µM. Summed up:
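HepG2 cells (2,000/well), attached overnight, exposed to compound 5 hr at 37C, then Mito-MPS dye 30 min. Fluorescence read for monomers (490/535 nm) and aggregates (540/590 nm).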

Assay [14] concerns the target Nuclear receptor ROR-gamma (Homo sapiens) (UniProt P51449). Nature of the assay: qHTS assay for small molecule antagonists of the retinoid-related orphan receptor gamma (ROR-gamma) signaling pathway (AID 651802; active means well fitted curve in the direction sought with a large enough effect; an effect the other way counts as inactive or inconclusive;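 further: CHO cells with doxycycline-induced ROR-gamma expression; luciferase reporter luminescence driven by ROR response element; on the % scale 0 is the no-effect control and ±100 the full control effect; nearly all actives have a fitted effect of over 60% in size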). As to conditions: ROR-gamma antagonist cell reporter assay; series mostly up to 92.2 µM. Summed up: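 Antagonism is scored as a fall in luminescence from a RORE-luciferase reporter in CHO cells expressing ROR under a TET-inducible promoter, measured 16hr after doxycycline induction in the presence of compound.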

Assay [15] is described as follows: qHTS assay for small molecule agonists of the antioxidant response element (ARE) signaling pathway measured by Nrf2-dependant transcriptional activity (AID 720636; active means well fitted curve in the direction sought with a large enough effect in the repeat runs; an effect the other way counts as inactive or inconclusive; further: % of control where 0% means no effect). As to conditions: ARE-luc HepG2, Nrf2 luciferase reporter, 16 h; series mostly up to 92.4 µM. Summed up: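 Attachment 6 hr at 37 C, then compound versus DMSO vehicle for 16 hr in ARE-luc HepG2 cells (1% dialyzed FBS); luminescence recorded 30 min after ONE-Glo addition at room temperature.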

Assay [16] in a line: Cell Viability - NIH 3T3 (AID 541; active means well fitted curve in the direction sought with a large enough effect; an effect the other way counts as inactive or inconclusive;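 further: cells exposed to compound for 40 hours; plate controls were DMSO alone for no effect and tamoxifen positive control for full effect; nearly all actives have a fitted effect of over 25% in size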). As to conditions: NIH 3T3 cell viability, qHTS; activity change, negative = cytotoxicity: at 92.2 µM (top of the series). The procedure, abridged:
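AC50 values reflect concentration-dependent loss of intracellular ATP in NIH 3T3 cells after 40 hr treatment in complete culture medium, quantified by luciferase-based luminescence.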

In assay [17] the target is Thyroid hormone receptor beta (Homo sapiens) (UniProt P10828). Nature of the assay: qHTS assay for small molecule antagonists of thyroid hormone receptor beta signaling (AID 588547; active means well fitted inhibition curve with a large enough effect in the signal ratio, with a control signal flat, not every such curve was filed as active; the % refers to the signal ratio;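 further: cells stimulated with 0.4 nM T3 agonist during compound exposure; on the % scale 0 is the no-effect control and ±100 the full control effect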). As to conditions: TR-UAS-bla HEK293, beta-lactamase ratio, antagonist mode, 18 h. Summed up:
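TR-UAS-bla GripTite HEK293 cells in 2% charcoal/dextran FBS medium; compounds 0.59 nM to 92 uM with T3 at 0.4nM final, 18 h at 37 C. Beta-lactamase read by CCF4 fluorescence (460/530 nm); Hill fits gave IC50 and efficacy.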

Assay [18] is described as follows: qHTS assay for small molecule disruptors of the mitochondrial membrane potential - 1 hr assay (AID 651754). Further: on the % scale 0 is the no-effect control and ±100 the full control effect; nearly all actives have a fitted effect of over 35% in size. The conditions noted are these: series mostly up to 92.2 µM. The procedure, abridged:
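Steps: seed HepG2 cells and let attach overnight; pin-transfer compound or vehicle; incubate 1 hr at 37C; add Mito-MPS dye for 30 min; read two-channel fluorescence for monomer and aggregate forms.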

Assay [19] has as its target Vitamin D3 receptor (Homo sapiens) (UniProt P11473). Nature of the assay: qHTS assay for small molecule antagonists of vitamin D receptor signaling (AID 588541).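 Further: receptor activated by calcitriol during compound treatment; on the % scale 0 is the no-effect control and ±100 the full control effect.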 As to conditions: HEK293T VDR-UAS-bla, beta-lactamase ratio, antagonist mode; series mostly up to 76.7 µM. Summed up: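 VDR-UAS-bla HEK293T cells in 2% charcoal-stripped FBS were stimulated with 1-alpha,25-dihydroxyvitamin D3 (3 nM final) plus compound for 16 h at 37 C. The beta-lactamase CCF4 readout was normalized to 50 nM agonist and DMSO, and Hill fits gave IC50.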

A short description of assay [20]: Cell Viability - SK-N-SH (AID 435).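 Further: potency means the concentration at half of the fitted maximal effect; compound exposure lasted 40 h at 37 °C.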 As to conditions: SK-N-SH neuroblastoma cell viability qHTS. The procedure, abridged:
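CellTiter-Glo ATP luminescence, 20 min RT read; cells pre-plated 5 hr, compound 40 hr at 37 °C, 1500 cells/well, complete medium. Normalized DMSO = 0, 100 uM tamoxifen = 100% inhibition; Hill-fit AC50.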

Here are results for seven compounds from PubChem BioAssay (NCATS).

Structures are written as SMILES. “And” between values parts separate entries of the source, which are not always exact repeats. Equal values may be shown once. Results filed as inconclusive are left out. The source made the active and inactive calls. Unless noted, the call rests on the fitted dose curve.

Glucocorticoid receptor (Homo sapiens), sequence (P04150 whole entry, looked up): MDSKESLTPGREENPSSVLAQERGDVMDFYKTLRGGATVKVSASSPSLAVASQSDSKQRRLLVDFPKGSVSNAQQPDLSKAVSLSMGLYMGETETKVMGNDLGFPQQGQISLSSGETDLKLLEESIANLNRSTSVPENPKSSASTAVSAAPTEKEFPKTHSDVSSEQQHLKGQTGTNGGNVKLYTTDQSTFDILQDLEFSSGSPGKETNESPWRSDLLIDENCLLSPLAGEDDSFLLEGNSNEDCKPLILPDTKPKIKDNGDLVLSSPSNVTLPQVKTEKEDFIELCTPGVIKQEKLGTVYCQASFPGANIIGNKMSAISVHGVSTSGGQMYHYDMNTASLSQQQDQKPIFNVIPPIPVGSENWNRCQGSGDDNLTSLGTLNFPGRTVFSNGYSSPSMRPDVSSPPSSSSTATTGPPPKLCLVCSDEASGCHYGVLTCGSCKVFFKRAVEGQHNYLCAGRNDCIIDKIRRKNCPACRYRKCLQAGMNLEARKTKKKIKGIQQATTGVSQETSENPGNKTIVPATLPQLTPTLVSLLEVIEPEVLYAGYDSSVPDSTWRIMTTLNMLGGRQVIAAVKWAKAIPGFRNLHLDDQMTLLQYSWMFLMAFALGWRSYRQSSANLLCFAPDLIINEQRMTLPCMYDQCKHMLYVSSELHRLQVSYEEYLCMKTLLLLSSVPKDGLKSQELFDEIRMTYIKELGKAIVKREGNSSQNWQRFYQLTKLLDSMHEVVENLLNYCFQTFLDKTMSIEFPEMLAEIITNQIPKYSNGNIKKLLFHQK
Vitamin D3 receptor (Homo sapiens), sequence (P11473 whole entry, looked up): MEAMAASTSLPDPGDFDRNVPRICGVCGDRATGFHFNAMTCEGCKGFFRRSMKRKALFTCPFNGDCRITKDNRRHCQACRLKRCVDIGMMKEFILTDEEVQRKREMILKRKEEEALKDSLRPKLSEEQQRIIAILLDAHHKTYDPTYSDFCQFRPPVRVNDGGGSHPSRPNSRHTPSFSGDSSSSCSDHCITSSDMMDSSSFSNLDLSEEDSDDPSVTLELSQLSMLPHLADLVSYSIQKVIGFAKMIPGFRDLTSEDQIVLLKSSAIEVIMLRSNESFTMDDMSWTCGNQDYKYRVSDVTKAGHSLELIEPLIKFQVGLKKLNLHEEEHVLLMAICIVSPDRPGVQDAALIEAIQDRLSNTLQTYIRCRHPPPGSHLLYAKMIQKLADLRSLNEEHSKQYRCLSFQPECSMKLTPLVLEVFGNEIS
Peroxisome proliferator-activated receptor delta (Homo sapiens), sequence (Q03181 whole entry, looked up): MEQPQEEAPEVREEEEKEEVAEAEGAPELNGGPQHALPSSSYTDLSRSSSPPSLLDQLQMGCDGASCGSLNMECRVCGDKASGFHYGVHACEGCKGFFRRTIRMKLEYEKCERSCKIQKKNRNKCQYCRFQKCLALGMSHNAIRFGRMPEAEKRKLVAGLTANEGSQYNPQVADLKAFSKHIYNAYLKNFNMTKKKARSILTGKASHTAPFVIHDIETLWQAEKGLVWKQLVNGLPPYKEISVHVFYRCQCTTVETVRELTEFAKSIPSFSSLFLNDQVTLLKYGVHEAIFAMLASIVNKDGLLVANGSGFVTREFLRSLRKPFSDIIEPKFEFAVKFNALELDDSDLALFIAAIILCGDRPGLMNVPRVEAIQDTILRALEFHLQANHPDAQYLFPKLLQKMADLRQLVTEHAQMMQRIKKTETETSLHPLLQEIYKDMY
Nuclear receptor ROR-gamma (Homo sapiens), sequence (P51449 whole entry, looked up): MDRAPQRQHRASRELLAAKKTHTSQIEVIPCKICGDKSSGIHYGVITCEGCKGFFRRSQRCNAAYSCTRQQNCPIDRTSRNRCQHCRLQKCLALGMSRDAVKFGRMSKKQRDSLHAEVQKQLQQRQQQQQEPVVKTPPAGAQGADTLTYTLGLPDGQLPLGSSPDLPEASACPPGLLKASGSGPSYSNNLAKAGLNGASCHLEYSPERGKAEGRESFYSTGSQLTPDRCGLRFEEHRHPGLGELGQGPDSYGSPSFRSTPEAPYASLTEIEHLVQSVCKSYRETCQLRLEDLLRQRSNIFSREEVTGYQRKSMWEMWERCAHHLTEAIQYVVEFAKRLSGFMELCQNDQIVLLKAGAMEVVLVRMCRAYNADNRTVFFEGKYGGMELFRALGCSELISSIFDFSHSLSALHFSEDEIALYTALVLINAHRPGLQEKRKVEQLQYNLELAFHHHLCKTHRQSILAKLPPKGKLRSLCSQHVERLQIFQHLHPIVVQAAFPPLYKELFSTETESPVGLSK
Thyroid hormone receptor beta (Homo sapiens), sequence (P10828 whole entry, looked up): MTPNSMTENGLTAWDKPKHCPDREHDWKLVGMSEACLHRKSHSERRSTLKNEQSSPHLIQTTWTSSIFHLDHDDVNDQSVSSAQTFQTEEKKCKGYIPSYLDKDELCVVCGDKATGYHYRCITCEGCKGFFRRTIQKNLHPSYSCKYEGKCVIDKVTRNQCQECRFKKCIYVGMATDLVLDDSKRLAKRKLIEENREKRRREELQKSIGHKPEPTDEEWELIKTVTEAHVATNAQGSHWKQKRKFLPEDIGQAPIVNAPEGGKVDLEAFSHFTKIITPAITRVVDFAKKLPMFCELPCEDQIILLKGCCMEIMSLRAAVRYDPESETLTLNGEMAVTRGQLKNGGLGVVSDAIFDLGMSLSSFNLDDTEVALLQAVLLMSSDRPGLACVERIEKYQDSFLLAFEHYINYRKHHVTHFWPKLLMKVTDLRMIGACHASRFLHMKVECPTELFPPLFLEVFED

Turning to `NC1CCC(CC2CCC(N)CC2)CC1` (centres undefined), the Potency entry in [1], in [3], in [4], in assay [10], in assay [11] and in assay [13] was “inactive” each time. The Potency result in assay [14] and in assay [15] was “inactive” throughout. The result in assay [2], in assay [6], in [7] and in assay [9] was inactive. Besides, the activation was 2.97% (inactive) and -18.9% (inactive) in assay [5]; -0.779% (inactive) and -0.659% (inactive) in assay [12]. Further, the max response in [8] is -9.87%.
`CC(C)CC(C)N` (centres undefined): the Potency result in assay [16], in assay [3], in [4], in assay [10], in assay [18] and in assay [13] was “inactive” in each case. The Potency entry in assay [14] and in assay [15] was “inactive” each time. The call in [2], in [7] and in assay [9] was inactive. The max response in assay [8] is -20.2%. The activity change % (negative = inhibition) in [17] was 11.1% (inactive).
Consider `C=CCCl`, for which the Potency entry in [16], in [1], in assay [3], in assay [4], in assay [10] and in assay [18] was “inactive” throughout. The Potency entry in [13], in assay [14] and in assay [15] was “inactive” throughout. In addition, the compound was classed as inactive in assay [2], in assay [7] and in [19]. For the same compound, the activation in assay [5] is 2.78% (inactive); in assay [12] it was -0.803% (inactive). Moreover, the activity change % (negative = inhibition) in [17] was -1.64% (inactive).
For `ClC(Cl)c1ccccc1`, the Potency entry in assay [16], in assay [1], in assay [3], in [4], in assay [11] and in assay [18] was “inactive” in each case. Further, the Potency entry in assay [13], in assay [14] and in [15] was “inactive” each time. Besides, the outcome in assay [2], in assay [6], in [7], in assay [9] and in [19] was inactive. Also, the results for the activation in assay [5] and in [12] were -0.105% (inactive) and -0.312% (inactive), respectively. Besides, in assay [8], the max response turned out to be 17.7%. In addition, the activity change % (negative = inhibition) in [17] was -1.09% (inactive).
As for `O=C(O)CBr`, the Potency entry in assay [16], in assay [1], in assay [10], in assay [18], in assay [13] and in assay [14] was “inactive” in each case. The call in assay [2], in assay [7], in assay [9] and in assay [19] was inactive. Further, in [8], the max response is -19.5%. Moreover, the activity change % (negative = inhibition) in assay [17] was 11.6% (inactive). In assay [12], the activation is -0.961% (inactive).
`N#CCc1ccccc1`: the Potency result in assay [16], in [1], in assay [3], in [4], in assay [10] and in assay [18] was “inactive” throughout. Also, the Potency result in assay [13] and in assay [14] was “inactive” throughout. Besides, the compound was classed as inactive in assay [2], in assay [7], in assay [9] and in assay [19]. In addition, in assay [8], the max response is -33.3%. Besides, in [17], the activity change % (negative = inhibition) was 23.1% (inactive). Also, the activation in assay [12] is 0.487% (inactive).
Turning to `Clc1cccc(Cl)c1Cl`, the Potency in [20] was > 92 µM (inactive). Also, the Potency entry in [16], in assay [1], in assay [10], in assay [11], in [18] and in assay [13] was “inactive” each time. The Potency entry in assay [14] was “inactive”. The activation was -0.532% (inactive) in [5]; -0.304% (inactive) and 0.362% (inactive) in assay [12]. Also, the result in [6], in [9] and in [19] was inactive. Moreover, in assay [8], the max response was -24.3%. In addition, the activity change % (negative = inhibition) in [17] was -6.61% (inactive) and -16.3% (inactive).
